uPA surface inh – cell surface uPA generation inhibition. cell surface uPA generation assay, qHTS. Potency, µM (top dose mostly 38.3 µM), actives largely listed as inhibitors. hit rate 0.31% among 330,000. AID 540303; active = well fitted inhibition curve with a large enough effect; inconclusive = small, poorly fitted or top-dose-only effect; inactive = no such curve, though single readings can be large or run the other way; tested in mouse RAW 264.7 cells; also: nearly all actives have a fitted effect of over 55% in size
Mito fusion yeast – mitochondrial division inhibition or fusion activation. S. cerevisiae fusion-defective mutant growth rescue, CellTiterGlo 48 h. Potency, µM (highest dose often 46.1 µM), usual class: activators. hit rate 0.23% among 320,000. AID 485298; active = well fitted activation curve with a large enough effect; inconclusive = small, poorly fitted or top-dose-only effect; inactive = no such curve, though single readings can be large or run the other way; also: nearly all actives have a fitted effect of over 45% in size
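Read-out: ATP-based luminescence (CellTiterGlo, 10 min ambient) reporting growth of fusion-defective ts yeast after 48 hours at 37C on glycerol/ethanol YPEG medium in the presence of compound.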
Six1-Eya2 inh – inhibitors of human Six1/Eya2 interaction | Q15475+O00167 | AlphaScreen GST-Six1/His-Eya2 binding, biochemical; active compounds read low | activity change, % (test concentration not listed) | hit rate 0.56% among 360,000
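Homogeneous AlphaScreen proximity assay pairing GST-Six1 with His-tagged Eya2 (added as 5X mix: 250 nM and 500 nM) in 50 mM Tris pH 8.0, 300 mM NaCl, 1 mM TCEP. Glutathione donor and nickel acceptor beads; 1 h, 37 °C, dark.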
CtBP-E1A blk – CtBP/E1A binding inhibition | AlphaScreen GST-E1A/His-CtBP binding, 1536-well; active compounds read low | activity change, % (concentration not given with the values) | hit rate 0.49% among 340,000 | AID 651724
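Homogeneous bead-based format: GST-tagged E1A captured on glutathione donor beads, His-tagged CtBP on nickel acceptor beads; compounds precede bead addition by 2 h at 37 °C.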
MBNL1-CUG inh – inhibitors of human MBNL1 binding to CUG repeat RNA. Potency, µM (top dose mostly 57.5 µM), most hits filed as inhibitors. Q9NR56. hit rate 0.036% among 280,000. TR-FRET MBNL1-His/biotin-(CUG)12 binding, 665/545 ratio; active = well fitted inhibition curve with a large enough effect in the signal ratio, with a control signal flat, not every such curve was filed as active; inconclusive = small, poorly fitted or top-dose-only effect, or effect the other way, or a change in a side signal; inactive = no such curve, though single readings can be large or run the other way; the % refers to the signal ratio
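Compound titration spanned 92 nM–58 uM against the MBNL1-His/biotin-(CUG)12 complex. After 60 min at room temperature with 5 nM streptavidin-XL665 and 0.055 ng/ul terbium anti-His, ratiometric 665/545 nm emission (Ex 340 nm) normalized to controls.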
Hits are given with their value; i = inactive; ? = inconclusive; nt = not tested or not shown; ! = a repeat was not active; [ ] = dose if it differs, or a comment. Hits are enriched below; roughly 1.1% of the tested compounds scored in any of these assays. Rule as the data show it, unless noted: active = activity change below about -65%; inconclusive = mostly about -30% to -63%; inactive = weaker than that.

SMILES | uPA surface inh | Mito fusion yeast | Six1-Eya2 inh | CtBP-E1A blk | MBNL1-CUG inh
COc1cc2c(cc1OC)C(C)N(C(=O)c1cc3c(s1)-c1ccccc1OC3)CC2 (stereo not given) | i | 20µM | i | i | i
CCOC(=O)[C@]12CCCC=C1N(CCc1ccc(OC)c(OC)c1)C(=O)[C@H](CC(=O)N1CCCCC1)C2 | nt | nt | i | i | nt
CC(C)OC(=O)C(C(=O)C(F)(F)F)c1cc(NS(=O)(=O)c2ccc3ccccc3c2)c2ccccc2c1O (stereo not given) | i | i | ? | -68.1 | i
CC(=O)c1cccc(NC(=O)c2oc(=O)c3ccccc3c2-c2ccccc2)c1 | nt | i | nt | nt | nt
CCc1ccc2[nH]c3nc(N/N=C/c4ccc(O)cc4O)nnc3c2c1 | i | i | ? | -81.1 | i
O=C(CN1CC(c2ccccc2)CC1=O)N/N=C/c1cc(Br)ccc1O (stereo not given) | i | i | -84 | -90 | i
COc1ccc(-c2ccc(CCC(=O)O)n2-c2ccccc2OC)cc1 | 2.2µM | i | i | nt | i
O=C(CCCCCNC(=O)c1ccccc1)N/N=C/c1ccc(O)cc1O | i | i | i | ? | i
CC1(C)CC(Cc2cccc(C(F)(F)F)c2)N(C(=O)OC(C)(C)C)C1 (stereo not given) | nt | nt | i | i | nt
COc1cc2ccccc2cc1C(=O)Nc1ccc(C)cc1 | 20µM | i | i | nt | i
CCN1C(=O)[C@H]2[C@@H](c3ccc(C(F)(F)F)cc3)N[C@]3(CCCN(CC4CCCCC4)C3=O)[C@H]2C1=O | nt | nt | i | i | nt
O=C(c1ccncc1)N(c1ccc2oc3c(c2c1)CCCC3)S(=O)(=O)c1ccc(F)cc1 | i | 18µM | i | i | i
COC(=O)[C@@]12C[C@@H](CC(=O)N3CCN(C(=O)c4ccco4)CC3)C(=O)N(Cc3ccccc3)C1=CCC(C)(C)C2 | nt | nt | i | i | nt
COc1ccc(S(=O)(=O)N(C)C[C@@H]2OCc3cnnn3CCCC(=O)N([C@H](C)CO)C[C@@H]2C)cc1 | nt | nt | i | i | nt
COc1ccc(NC(=O)CSc2cccc3cccnc23)c(OC)c1 | i | i | i | i | nt
CCc1nc2c(OCC3CCCCC3)cccn2c1N(C)C(=O)c1ccccc1F | nt | nt | i | i | nt
O=C(CSc1ccc(-c2cccnc2)nn1)c1ccc([N+](=O)[O-])cc1 | i | i | i | i | ?
COc1ccc(S(=O)(=O)N2CCC3CC2c2c(-c4ccc(C(F)(F)F)cc4)cccc23)cc1 (stereo not given) | nt | nt | i | i | nt
COC(=O)C[C@@H]1CC[C@@H](NS(=O)(=O)c2cccc(OC)c2)[C@@H](CO)O1 | nt | nt | i | i | nt
CCc1ccc2oc(-c3ccc(OC)cc3)cc(=Nc3c(C)n(C)n(-c4ccccc4)c3=O)c2c1 | 8.91µM | i | i | i | ?
c1ccc(CN2CCC3(CCCc4ccccc43)CC2)cc1 | i | 23µM! | i | i | nt
Cc1ccc2c(c1)COc1c3ccc(C(=O)O)cc3nn1-2 | ? | i | i | i | ?
O=C(O)c1ccc2c(c1)C(=O)N([C@H](Cc1ccc(C(F)(F)F)cc1)C(=O)O)C2=O | nt | i | nt | nt | nt
CCOC(=O)c1c(-c2ccccc2)csc1NC(=O)CCN1CCOCC1 | i | 11µM | i | i | nt
O=C(Nc1nc2ccc(F)cc2s1)c1ccccn1 | i | i | -77 | -92 | i
SMILES | uPA surface inh | Mito fusion yeast | Six1-Eya2 inh | CtBP-E1A blk | MBNL1-CUG inh
O=C1C(NS(=O)(=O)c2ccc(Cl)cc2)=C(N2CCCCC2)C(=O)c2ccccc21 | i | i | -80 | -81 | ?
CCN(CC)S(=O)(=O)c1cccc(C(=O)N/N=C(\C)c2ccc(O)cc2O)c1 | i | i | -66.5 | ? | i
COc1ccccc1N1CCN(C(=O)C2=CC=CN3CCS(=O)(=O)N=C23)CC1 | i | i | i | i | nt
O=C(Nc1cccn(Cc2c(F)cccc2Cl)c1=O)NC1CCCCC1 | 11µM | i | i | i | i
CCOc1cc(S(=O)(=O)NCCc2c(C)[nH]c3ccc(C)cc23)ccc1F | nt | i | nt | nt | nt
CC(C)(C)OC(=O)CC1(C#N)c2ccccc2C(Br)=CN1C(=O)c1ccccc1 (stereo not given) | i | ? | i | i | nt
CCOC(=O)c1cnc2c(cnn2CC)c1NN=C(C)C | nt | i | nt | nt | nt
N#Cc1ccc(C(=O)Nc2ccc3ccccc3c2)cc1 | i | i | i | i | i
COc1cccc(Nc2nc(C(N)CO)cs2)n1 (stereo not given) | nt | nt | ? | -76 | nt
Cc1ccc(N2CCN(C(C(=O)Nc3c(C)cccc3C)c3cccc(F)c3)CC2)cc1 (stereo not given) | nt | nt | i | i | nt
c1ccc(N=Nc2ccc3cccccc2-3)cc1 | i | nt | -98 | -90 | nt

Assay outcomes from PubChem.
